Screens deposited in PubChem BioAssay by National Center for Advancing Translational Sciences (NCATS).
NPSR antagonist = neuropeptide S receptor (human) antagonism, cAMP. CHO-NPSR cells, cAMP TR-FRET, antagonist mode. Potency, µM (series often up to 38.3 µM), for inactives: at the highest dose activity change, negative = inhibition, hits mostly inhibitors. 1% of 220,000 active. Q6W5P4; further: nearly all actives have a fitted effect of over 50% in size
Target sequence (Q6W5P4 whole entry, looked up): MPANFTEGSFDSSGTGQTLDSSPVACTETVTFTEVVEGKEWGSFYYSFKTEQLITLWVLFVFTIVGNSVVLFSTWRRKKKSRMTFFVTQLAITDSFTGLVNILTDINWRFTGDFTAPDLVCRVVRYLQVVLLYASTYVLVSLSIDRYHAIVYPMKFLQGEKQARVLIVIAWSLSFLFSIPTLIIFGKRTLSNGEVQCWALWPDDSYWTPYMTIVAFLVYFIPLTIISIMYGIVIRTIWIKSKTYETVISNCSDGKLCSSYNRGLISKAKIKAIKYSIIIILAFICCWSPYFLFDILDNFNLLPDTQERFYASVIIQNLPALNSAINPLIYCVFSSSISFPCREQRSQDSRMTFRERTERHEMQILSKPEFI
VP16 counter = Gal4-VP16 reporter inhibition counter-screen | Drosophila S2 Gal4-VP16 UAS-luciferase, luminescence, 20 h | 3.5% of 310,000 active | Potency, µM (top dose mostly 53.6 µM), for inactives: at the highest dose activity, negative = inhibition, most hits filed as inhibitors;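 further: Gal4-VP16 expression switched on by copper sulfate through the metallothionein promoter; nearly all actives have a fitted effect of over 50% in size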
B2AR arrestin = agonists driving beta-arrestin recruitment to human beta2-adrenergic receptor; P07550; beta-arrestin recruitment to beta2AR, cell-based reporter; Potency, µM (titrated, usually from 46.1 µM), for inactives: at the top dose activation, hits mostly activators; 0.02% of 330,000 active;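 further: 0% = DMSO controls and full agonism = EC100 isoproterenol or metaproterenol; nearly all actives have a fitted effect of over 65% in size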
RORgamma inh = ROR gamma (mouse) transcription inhibition. 5.4% of 310,000 active. P51450. Drosophila S2 Gal4-RORgamma UAS-luciferase reporter, 20 h. AID 2551. Potency, µM (highest dose often 53.6 µM), for the others: at the top dose activity change, negative = inhibition, actives largely listed as inhibitors; further: nearly all actives have a fitted effect of over 60% in size
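Compounds are pin-transferred onto Drosophila Schneider cells expressing a copper-inducible Gal4–ROR gamma transactivation domain fusion. After 1 hr, copper sulfate is added to 700 uM final; luciferase is read 20 hr later.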
* marks the source's active call; other numbers are inactive results; ? = inconclusive; / = no result shown; [ ] = another dose, or the depositor's remark. Only some compounds are listed: those with a hit (about 5.7% of all), similar ones and a draw of the others. The call rests on the fitted dose curve; in most records, active means well fitted curve in the direction sought with a large enough effect; inconclusive means small, poorly fitted or top-dose-only effect, or another doubt; inactive means no such curve, though single readings can be large; an effect the other way counts as inactive or inconclusive. Unless noted, on the % scale 0 is the no-effect control and ±100 the full control effect; potency means the concentration at half of the fitted maximal effect.

SMILES	NPSR antagonist	VP16 counter	B2AR arrestin	RORgamma inh
Cn1nnc(NC(=S)NC(=O)c2ccco2)n1	2.6%[46.1 µM]	10µM*	2.7%	?
O=C(Nc1nc2ccc(S(=O)(=O)N3CCCC3)cc2s1)c1ccccn1	-14.7%	?	0.4%	2.82µM*
CCn1c(COc2ccccc2OC)nc2ccccc21	/	?	0.1%	12.6µM*
CCOC(=O)c1c(-c2ccc(-c3ccccc3)cc2)csc1NC(=O)CNCCN(C)C	/	1.58µM*	0.2%	0.631µM*
O=C(O)c1ccc(O)c2ncccc12	/	/	0.2%	/
C/C(=N/O)c1ccccn1	-18.4%	0.5%	-1.4%	-28.2%
Cc1ccc(C(C)C)c(OCc2ccc(C(=O)N/N=C/c3ccc(O)c(O)c3)cc2)c1	-35.6%	35.5µM*	-0.1%	?
NC(=O)c1ccccc1OCc1nnc(-c2ccccc2Br)o1	/	?	0.1%	-3.3%
S=c1nc(COc2ccccc2)[nH]c2ccccc12	/	17.8µM*	8.8%	1.58µM*
CN(Cc1nc(-c2ccncc2)no1)S(=O)(=O)c1ccccc1	-0.7%[46.1 µM]	9.0%	-1.6%	2.51µM*
CCN(CC)c1nc(-c2ccccn2)nc(-c2ccccc2)c1C#N	-52.9%	5.01µM*	0.1%	1µM*
O=C(NC(=S)Nc1ccccc1Br)c1ccc2c(c1)OCO2	/	8.91µM*	-0.1%	4.47µM*
Oc1c(C(Nc2nccs2)c2ccc(C(F)(F)F)cc2)ccc2cccnc12 (stereo unspecified)	-12.8%	1µM*	-0.5%	0.562µM*
Cc1ccc(-n2c(Cn3c(C)nc4ccccc43)n[nH]c2=S)cc1	3.6%	-12.5%	-2.3%	?
COc1ccc(CNC(=S)NCc2ccc(OC)cc2)cc1	8.3%	-8.2%[10 µM]	-0.8%	12.6µM*
CN(C)c1ccc(NC(=S)NC23CC4CC(CC(C4)C2)C3)cc1	/	5.01µM*	-0.8%	2µM*
O=C(NN=C1CCCC1)c1cc(Br)ccc1O	/	?	-0.9%	?
CCCCC/C=C\C/C=C\C/C=C\C/C=C\CCCCCC(=O)NCCc1ccc(O)c(O)c1	/	1.2%	/	-2.9%
COc1ccccc1C(=O)Nc1nnn(C)n1	-2.5%[46.1 µM]	1.9%	0.3%	0.9%
Clc1ccc(OCc2nc(-c3ccccn3)no2)c(Br)c1	-7.1%	?	-0.1%	?
O=C(N/N=C/c1ccc([N+](=O)[O-])o1)c1ccc(NS(=O)(=O)c2cccs2)cc1	37.8%	-4.2%	0.6%	33.5%
CCCCC(=O)NC(=S)Nc1cccc(NC(=O)c2ccco2)c1	2.0%	15.8µM*	0.1%	?
COC(=O)NC(CC(C)=O)c1cccc(C(F)(F)F)c1 (stereo unspecified)	/	2.4%[10 µM]	/	-1.0%[10 µM]
COc1ccc2c(c1)nc(N)n2Cc1ccccc1	-15.2%[46.1 µM]	?	-0.5%	?
COc1ccc(-n2cc(-c3ccccc3)[nH]c2=S)cc1	-6.9%[46.1 µM]	3.55µM*	0.0%	2.24µM*
SMILES	NPSR antagonist	VP16 counter	B2AR arrestin	RORgamma inh
C=CCNC(=S)N/N=C/c1ccccc1OCCOc1ccccc1	/	5.01µM*	-1.1%	2.51µM*
Cc1nn(C)c(C(=O)N/N=C/c2ccc(-c3ccccc3)cc2)c1Cl	/	11.2µM*	0.1%	8.91µM*
CCCCCCCCCCCC	/	-3.8%	/	-9.4%
Cn1cnnc1Sc1ccc(C(=O)OCC(=O)Nc2ccccc2)cc1[N+](=O)[O-]	13.5%	-13.7%	-1.1%	-13.5%[10 µM]
O=C(NC(=S)NCc1ccccc1)C1CC1	-12.0%	?	-0.3%	6.31µM*
S=C(NCc1ccccc1)NC1CCCc2ccccc21 (stereo unspecified)	-32.4%	11.2µM*	-0.2%	2.51µM*
O=C(NC(=S)NCCCN1CCOCC1)c1ccc(Br)cc1	5.0%	-84.2%	0.2%	?
COc1ccc(C(=O)N/N=C/c2cc3ccccc3[nH]c2=S)cc1	?	8.91µM*	-0.2%	8.91µM*
Cc1ccc(OCC(=O)NC(=S)Nc2ccccn2)c(Br)c1	/	11.2µM*	-0.1%	10µM*
Cc1ccccc1C(=O)Nc1cccc(C(=O)N/N=C/c2cc(Cl)cc([N+](=O)[O-])c2O)c1	-6.2%	2.51µM*	-0.2%	1.12µM*
Cc1ccccc1N1CC(O)(c2cccs2)[N+]2=C1CCCC2 (stereo unspecified)	22.1%	-7.0%	0.5%	0.0%
Cc1ccccc1OCC(=O)Nc1ccc(C(N)=O)cc1	-3.8%[46.1 µM]	7.2%	0.0%	5.1%
COCCNC(=O)[C@H](C)/C=C/C(NC(=O)OCc1ccccc1)c1ccc(C(=O)OC)cc1 (stereo partly specified)	/	8.4%	/	7.1%
O=C(/C=C/c1ccc(F)cc1)NC(=S)NC1CCCCC1	8.6%	-5.3%	-0.1%	?
CSc1ncccc1C(=O)Nc1nc2ccc(Oc3ccccc3)cc2s1	-2.5%	?	-0.5%	10µM*
CC(=O)N1CCC2(CCCN(c3ccc(-c4ccccc4)cc3)C2)CC1	/	-24.5%	/	?
O=C(NCc1ccco1)c1ccc(Oc2ccccc2)cc1	-15.7%[46.1 µM]	0.0%	2.7%	?
CCCCC(=O)NCCc1c(Cc2ccccc2)[nH]c2ccccc12	/	-20.9%	/	38.6%
C=C1C(n2cnc3c(=O)[nH]c(N)nc32)C[C@H](O)[C@H]1CO (stereo partly specified)	/	-4.4%	/	-29.8%
CCOc1ccc(C(C)NC(=S)NC2CCCCC2)cc1 (stereo unspecified)	-21.8%	10µM*	-0.1%	3.16µM*
Cc1nn(C)cc1/C=N\NC(=O)c1ccc2c(c1)c(C)c(C)n2Cc1ccccc1	-20.9%[46.1 µM]	?	0.1%	15.8µM*
COc1cccc(/C=N/Nc2nc3ccccc3[nH]2)c1OC	-10.1%	?	-0.3%	?
O=C(O)c1cccc(CSc2nnc(-c3ccc(Cl)cc3)o2)c1	/	0.794µM*	-0.9%	?
O=c1[nH]nc(-c2ccccc2)c2ccccc12	?	-4.5%	-0.5%	17.4%
CCNC(=S)NNC(=O)c1cc(CC(C)C)nc2ccccc12	-5.5%[46.1 µM]	?	0.6%	0.398µM*
SMILES	NPSR antagonist	VP16 counter	B2AR arrestin	RORgamma inh
CCOc1cc(Br)cc(/C=N/NC(=O)c2cccnc2)c1O	/	1µM*	-0.1%	0.794µM*
CC(=O)c1cccc(NC(=S)Nc2cccc3ccccc23)c1	/	11.2µM*	0.1%	12.6µM*
CC(C)[C@H](NC(=O)OC(C)(C)C)[C@@H](O)CC(=O)C(C)(C)C	/	-5.2%[10 µM]	/	15.6%[10 µM]
N#CCSc1nc2ccc(N3CCCCC3)cc2c(=O)n1Cc1ccccc1	-25.2%[46.1 µM]	?	0.3%	3.55µM*
O=C(NC1CC1)c1sc2cc(Cl)ccc2c1Cl	/	/	0.0%	/
CCC/C=C(\CCC)C(NS(C)(=O)=O)c1ccccc1 (stereo unspecified)	/	-6.5%	/	-3.6%
